Data on 72 compounds can be found in ChEMBL document CHEMBL3988442, “University of Dundee, Small-Polar-MMV Screening Library” (2021).

Hit rate of the full screen: of about 48,000 compounds, about 13,000 (27%) showed an effect of 50% or more. The list shows a part of the results.

The subject of the assay is Wolbachia pipientis. Description: Anti-Wolbachia Cell-Based Screen. The arrangement: scale not given: in the data most compounds retested in dose-response had high values. The format is functional. The settings on record: 5 µM.
As to `Cc1ccc(CN(C)Cc2nc3c(cnn3C)c(=O)[nH]2)c(C)c1`, the “Percent Effect” value was 10.63%.
Next, `c1ncn(CC2CN(Cc3csc(C4CCCC4)n3)CCO2)n1` (configuration not stated): -2.779%.
Consider `CNCC(=O)N1CCCC1c1nc(C(C)C)no1` (configuration not stated), for which the “Percent Effect” value amounted to 10.93%.
In the case of `CNC(=O)N1CCC2(CC1)c1ncc(-c3cccc(F)c3)n1CCN2C.O=C(O)C(F)(F)F`, the “Percent Effect” value was found to be 101.8%.
As to `CC(C)NC(=O)C1CCc2nnc(CNC(=O)c3cccnc3)n21` (configuration not stated), the “Percent Effect” value is recorded as 109.4%.
Turning to `Cn1cc(C2CCCN2C(=O)CCCOCc2ccccc2)cn1` (configuration not stated), the “Percent Effect” value is recorded as 2.254%.
For `O=C(CNC(=O)Nc1c(F)cccc1Oc1ccccc1)NC1CC1`, the “Percent Effect” value is -0.6876%.
As for `CN(c1ccncn1)C1CC2(CCN(C(=O)c3cccn3C)C2)C1` (configuration not stated), the “Percent Effect” value stood at 100.1%.
Next, `O=C(c1ccc(Cl)cc1)N1CCC(N2CCCOC2=O)CC1`: 100%.
In the case of `O=C(NC1CCS(=O)(=O)c2ccccc21)c1sccc1C1CC1` (configuration not stated), the “Percent Effect” value is recorded as -7.789%.
`Cn1cnnc1C1CCN(c2nc3ccccc3o2)CC1`: the “Percent Effect” value was -4.492%.
Consider `CC(NCc1ccccn1)c1cc2c(cc1Br)OCCO2` (configuration not stated), for which the “Percent Effect” value came out at 9.612%.
Regarding `CSCCC(NC(N)=O)C(=O)NCc1c(C)nn(-c2ccccc2)c1C` (configuration not stated), the “Percent Effect” value is given as -8.181%.
`CN(C)CCCNC(=O)C(c1cccc(F)c1)N(C)C` (configuration not stated): the “Percent Effect” value was 6.227%.
Consider `Cc1nccn1-c1ccc(NC(=O)C2CCCN2Cc2ccoc2)cc1` (configuration not stated), for which the “Percent Effect” value is reported as 9.601%.
The result for `CN(C(=O)c1ccc(C2CCCO2)s1)C1CCS(=O)(=O)CC1` (configuration not stated) reads 4.966%.
The result for `CC(C)CN1CCc2[nH]cnc2C12CCN(C(=O)c1ccc[nH]1)CC2` reads 3.052%; that for `CN(CCc1cnn(C)c1)C(=O)C(c1ccccc1F)N(C)C` (configuration not stated), -8.573%; that for `COc1cc(C(=O)N(Cc2cnn(C)c2)C(C)C)ccc1OCC(N)=O`, 4.705%.
Take `CNC(=O)C1(N2CCC[C@H]2C(=O)NC2CCOCC2)CCOCC1.Cl`: the “Percent Effect” value was -3.696%.
As to `CCOCC(O)CN1CCN(C(=O)c2ccccc2F)CC1` (configuration not stated), the “Percent Effect” value is given as 82.64%.
Consider `O=C(CCn1cncn1)NCC1CCOC1` (configuration not stated), for which the “Percent Effect” value is 0.0368%.
With `COc1cccn(CC(=O)N(C)CCOc2cc(C)cc(C)c2)c1=O`, the “Percent Effect” value was found to be -7.697%.
Take `Cc1noc(C)c1CC(=O)N1CC[C@@](C)(O)[C@H](Oc2ccccc2)C1`: the “Percent Effect” value turned out to be 138.5%.
`Cn1nccc1CNC(=O)NC1CCN(c2ncccc2Cl)C1` (configuration not stated): the “Percent Effect” value was -9.354%.
Take `CC(=O)N1CCC(C(=O)N(CC(F)F)c2cccc(Cl)c2)CC1`: the “Percent Effect” value is on record as 3.709%.
On to `O=C1NCCN1C1CCN(CCc2cccs2)CC1`, for which the “Percent Effect” value is reported as 3.932%.
Regarding `COc1cccc(OCc2cc(C(=O)NC[C@H]3CCCN3)n[nH]2)c1`, the “Percent Effect” value is recorded as -9.254%.
With `O=C1CC2(CCN(CCCO)CC2)CN1Cc1ccc(F)c(F)c1`, the “Percent Effect” value was found to be 111.9%.
Regarding `OC1(CNCc2ccc(F)c(C(F)(F)F)c2)CCOC1` (configuration not stated), the “Percent Effect” value is recorded as -11.97%.
For `CS(=O)(=O)N1CCC(c2nnc3ccc(C(=O)N4CCCC4)cn23)C1` (configuration not stated), the “Percent Effect” value is given as -3.487%.
On to `O=c1[nH]nc(CNc2ncc(Cl)cn2)[nH]1`, for which the “Percent Effect” value is -6.867%.
With `COc1cc(CNCCn2cc(C)cn2)c2c(c1)CC(C)O2` (configuration not stated), the “Percent Effect” value is on record as -8.791%.
On to `CCCn1nc2c(cc1=O)CN(Cc1c(C)noc1C)CC2`, for which the “Percent Effect” value is on record as -3.39%.
Next, `CC1(C)CN(Cc2nnc(-c3cccnc3)o2)CC[C@]1(C)O`: -0.3969%; `Cl.c1nc(CCC2CCCCN2)cc(N2CCCC2)n1` (configuration not stated): 95.63%; `CS(=O)(=O)NCC(=O)NCc1cccnc1-n1cnc2ccccc21`: 9.043%.
`Cc1cc(NC(=O)NCCc2ccsc2)n(C)n1`: the “Percent Effect” value came out at 2.6%.
As to `C=C1C(C)(C)[C@H]2CC[C@]1(C(=O)N1CCC(n3cc(CCO)nn3)CC1)C2`, the “Percent Effect” value is reported as 95.18%.
Regarding `COCCCC1CCCCN1C(=O)c1ccc(SCCO)cc1` (configuration not stated), the “Percent Effect” value amounted to -1.649%.
Take `COC(CNC(=O)c1ccc[nH]1)c1cccc(Cl)c1` (configuration not stated): the “Percent Effect” value is recorded as -25.79%.
Consider `CNC(=O)C1(Cc2cc(C(C)C)no2)CCN(Cc2ccccn2)C1` (configuration not stated), for which the “Percent Effect” value is 108.3%.
`CC(C)c1ccc(C(O)CN2CCN(Cc3nccn3C)CC2)cc1` (configuration not stated): the “Percent Effect” value was found to be 94.53%.
As for `CN1CCC(CO[C@H]2CN(C(=O)c3cccn3C)[C@@H]3COC[C@H]23)CC1`, the “Percent Effect” value is on record as -44.74%.
Next, `CCCS(=O)(=O)N1CC(=O)N(CCCc2ccccc2)CC(O)C1` (configuration not stated): 106.2%.
`COc1cccc(C2C3=C(COC3=O)Nc3[nH]nc(C)c32)c1O` (configuration not stated): the “Percent Effect” value is on record as 0.9958%.
With `Cc1cc(C)cc(NC(=O)CN2CCCC(n3cncn3)C2)c1` (configuration not stated), the “Percent Effect” value is 8.702%.
Consider `CCn1nc(CNC(=O)C2CC(=O)N(C3CCCC3)C2)c2ccccc21` (configuration not stated), for which the “Percent Effect” value is recorded as -24.02%.
Consider `COCC1CCN(Cc2cc(O)c3c(C)ccc(C)c3n2)CC1`, for which the “Percent Effect” value was 5.678%.
The result for `C[C@H]1C[C@@H]2CCN(C(=O)c3ccncn3)C[C@H]2O1` reads 15.39%.
For the compound `CC(C)CN1C(=O)CO[C@@H]2CN(C(=O)N3CCOCC3)C[C@H]21`, the “Percent Effect” value is reported as -11.7%.
With `CC(C)NC(=O)N1CCC(c2nccn2C(C)C)CC1`, the “Percent Effect” value is 0.5032%.
`Cc1cc(C(=O)O)cc(S(=O)(=O)Nc2ccc3c(c2)OCO3)c1C`: the “Percent Effect” value is on record as 13.44%.
For the compound `Cc1oc(C)c(C(=O)NS(=O)(=O)c2ccc3c(c2)OCCO3)c1Br`, the “Percent Effect” value is 78.36%.
Take `CCC(CC)NC(=O)CN1CCN(C(=O)N(C)C)CC1`: the “Percent Effect” value stood at 29.72%.
With `O=C(C1CCCCC1)N1CCCC2(CCN(c3cnccn3)CC2)C1.O=C(O)C(F)(F)F`, the “Percent Effect” value amounted to 1.174%.
Turning to `CN1C(=O)COc2ccc(C(=O)Cn3cnc4ccsc4c3=O)cc21`, the “Percent Effect” value came to 115.3%.
The result for `CCC(Nc1nnnn1-c1ccccc1)C(=O)Nc1ccccc1C` (configuration not stated) reads -5.481%; that for `Cc1cc(C)n(CC2CN(CC(=O)NC3(C#N)CCCC3)CCO2)n1` (configuration not stated), 97.92%; that for `CCC(C)CNC(=O)[C@@H]1CCCN1c1nccc(Nc2ccccc2)n1` (some centres not stated), 83.24%.
Take `O=C(c1scc2c1OCCO2)N1CCOC(Cc2cccc(F)c2)C1` (configuration not stated): the “Percent Effect” value is recorded as -18.9%.
For `Cn1ccc2cc(C(=O)N3CCOCC3)ccc21`, the “Percent Effect” value is recorded as -3.73%.
On to `Cc1cc(NC(=O)NCC(C)O)n(C)n1` (configuration not stated), for which the “Percent Effect” value is recorded as -6.671%.
For `COCCN1CCCC2(CCN(c3nccc4ccccc34)C2)C1=O` (configuration not stated), the “Percent Effect” value was 0.09488%.
On to `O=C(O)c1ccccc1CN1CCCC(Cc2ccn[nH]2)C1` (configuration not stated), for which the “Percent Effect” value stood at 106.4%.
As to `Cc1cc(N(C)Cc2cc(C(C)(C)C)n[nH]2)nc(-c2cccnc2)n1`, the “Percent Effect” value is -3.665%.
Turning to `CCCNC(=O)Cc1c(C)nc2c(c1C)c(=O)[nH]n2C`, the “Percent Effect” value is recorded as -12.53%.
Next, `Cc1noc(C2CCC3(CCN(C(=O)c4ncccn4)CC3)O2)n1` (configuration not stated): 110.9%; `COc1ccc(CNC(=O)Nc2cccnc2N2CCCC2)cc1O`: 5.848%; `O=C1NCCCCC1NCc1csc(-c2ccsc2)n1` (configuration not stated): -2.584%.
As to `CCn1cc(CN2CCCN(C(=O)c3cccn3C)CC2)cn1`, the “Percent Effect” value was 145.7%.
Take `Cc1nc(C2CCN(C(=O)c3ccnn3C)CC2)c2sccn12`: the “Percent Effect” value is on record as 90.51%.
